Reference: PubChem BioAssay (NCATS)
Several values for one entry are separate records, joined by “and”; a condition that tells them apart may be missing. Equal values may be shown once. Inconclusive results are not listed. Some compounds were tested as several samples or in several runs, with calls that do not always agree. Activity calls are given as the source filed them. The call rests on the fitted dose curve; in most records, active means well fitted curve in the direction sought with a large enough effect; inconclusive means small, poorly fitted or top-dose-only effect, or another doubt; inactive means no such curve, though single readings can be large; an effect the other way counts as inactive or inconclusive.

What was measured:
[1] = tested on: CRL-7250; assay: Cytotoxic Profiling of Annotated Libraries Using Quantitative High-Throughput Screening (AID 1296008); conditions: Five cell lines viability, CellTiter-Glo ATP luminescence, 48-72 h; max response: stronger effect = lower value; further: nearly all actives have a fitted effect of over 60% in size; on max response: on the % scale 0 is the no-effect control and ±100 the full control effect
How it was run: (§1)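 Cytotoxicity was measured as CellTiter-Glo ATP luminescence, read after 10 min at room temperature. Compound treatment of the cells lasted 48 or 72 hr at 37 degrees Celsius in a qHTS format.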

[2] = tested on: HaCat; assay: as above; conditions: Five cell lines viability, CellTiter-Glo ATP luminescence, 48-72 h; max response: stronger effect = lower value
How it was run: as §1

[3] = tested on: MCC-13; assay: qHTS assay to identify novel small-molecules to repurpose for Merkel cell carcinoma treatment (AID 1296009); conditions: MCC and control cell lines, CellTiter-Glo viability, 72 h; series mostly up to 46 µM; further: nearly all actives have a fitted effect of over 60% in size
How it was run: (§2)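 After compound transfer in DMSO, plates were kept 72 hr at 37 degree celsius. Luminescent ATP signal from CellTiter-Glo served as viability measure, normalized against DMSO and no-cell controls.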

[4] = tested on: MCC-26; assay: as above; conditions: MCC and control cell lines, CellTiter-Glo viability, 72 h; series mostly up to 46 µM
How it was run: as §2

[5] = tested on: MKL-1; assay: as above; conditions: MCC and control cell lines, CellTiter-Glo viability, 72 h; series mostly up to 46 µM
How it was run: as §2

[6] = tested on: MKL-2; assay: as above; conditions: MCC and control cell lines, CellTiter-Glo viability, 72 h; series mostly up to 46 µM
How it was run: as §2

[7] = tested on: UISO; assay: as above; conditions: MCC and control cell lines, CellTiter-Glo viability, 72 h; series mostly up to 46 µM
How it was run: as §2

[8] = tested on: WaGa; assay: as above; conditions: MCC and control cell lines, CellTiter-Glo viability, 72 h; series mostly up to 46 µM
How it was run: as §2

[9] = tested on: C33A; assay: Primary qHTS to identify gynecologic anti-cancer compounds using libraries of approved drugs and bioactive compounds (AID 1345084); conditions: Gynecologic cancer cell panel viability, ATPlite luminescence, 48 h; series mostly up to 57.5 µM; further: nearly all actives have a fitted effect of over 55% in size
How it was run: (§3)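 Five-point cytotoxicity, 48 h drug exposure at 37 C, 5% CO2, on cells seeded 16 h beforehand. ATP content read by ATPlite luminescence.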

[10] = tested on: CAOV3; assay: as above; conditions: Gynecologic cancer cell panel viability, ATPlite luminescence, 48 h; series mostly up to 57.5 µM
How it was run: as §3

[11] = tested on: KB-3-1; assay: Cytotoxic Profiling of Annotated Libraries Using Quantitative High-Throughput Screening (AID 1296008); conditions: Five cell lines viability, CellTiter-Glo ATP luminescence, 48-72 h; max response: stronger effect = lower value; further: nearly all actives have a fitted effect of over 60% in size; on max response: on the % scale 0 is the no-effect control and ±100 the full control effect
How it was run: as §1

[12] = tested on: NIH3T3; assay: as above; conditions: Five cell lines viability, CellTiter-Glo ATP luminescence, 48-72 h; max response: stronger effect = lower value
How it was run: as §1

[13] = tested on: HACAT; assay: qHTS assay to identify novel small-molecules to repurpose for Merkel cell carcinoma treatment (AID 1296009); conditions: MCC and control cell lines, CellTiter-Glo viability, 72 h; at 44.8 µM (top of the series) unless noted; further: nearly all actives have a fitted effect of over 60% in size
How it was run: as §2

[14] = tested on: NIH3T3; assay: as above; conditions: MCC and control cell lines, CellTiter-Glo viability, 72 h; at 44.8 µM (top of the series) unless noted
How it was run: as §2

[15] = tested on: HEK293; assay: Cytotoxic Profiling of Annotated Libraries Using Quantitative High-Throughput Screening (AID 1296008); conditions: Five cell lines viability, CellTiter-Glo ATP luminescence, 48-72 h; max response: stronger effect = lower value; further: nearly all actives have a fitted effect of over 60% in size; on max response: on the % scale 0 is the no-effect control and ±100 the full control effect
How it was run: as §1

[16] = tested on: TAB113; assay: qHTS profiling for inhibitors of Plasmodium falciparum proliferation (AID 504749); further: nearly all actives have a fitted effect of over 60% in size; conditions: P. falciparum in erythrocytes, SYBR Green DNA, 72 h; series mostly up to 28.7 µM
How it was run: (§4)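 Three-day growth assay of blood-stage parasites in erythrocytes (0.3% parasitemia, 2.5% hematocrit) at 37 C, 5% CO2, quantified by SYBR Green DNA staining after overnight detergent lysis.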

[17] = tested on: TAB165; assay: as above; conditions: P. falciparum in erythrocytes, SYBR Green DNA, 72 h; series mostly up to 28.7 µM
How it was run: as §4

[18] = tested on: W2; assay: as above; conditions: P. falciparum in erythrocytes, SYBR Green DNA, 72 h; series mostly up to 28.7 µM
How it was run: as §4
Potency means the concentration at half of the fitted maximal effect.

CCS(=O)(=O)N1CC(CC#N)(n2cc(-c3ncnc4[nH]ccc34)cn2)C1
active: Potency [2] 5.17 µM
inactive: max response [1] -3.54% | max response [2] -22.3% | Potency [3] | Potency [4] | Potency [5] | Potency [6] | Potency [7] | Potency [8] | Potency [9] | Potency [10]

C[C@@H]1CCN(C(=O)CC#N)C[C@H]1N(C)c1ncnc2[nH]ccc12
active: Potency [2] 8.33 µM
inactive: max response [1] -14.7% | max response [11] -5.04% | max response [12] -18.3% | Potency [3] | Potency [4] | Potency [5] | Potency [6] | Potency [7] | Potency [8]

CO[C@H]1C=CC=C(C)C(=O)NC2=CC(=O)C(NCCN(C)C)=C(C[C@@H](C)C[C@H](OC)[C@@H](O)[C@@H](C)C=C(C)[C@@H]1OC(N)=O)C2=O
active: Potency [1] 0.0526 µM | Potency [2] 0.0332 µM | Potency [11] 37.2 nM | Potency [12] 0.132 µM | Potency [3] 4.69 µM | Potency [4] 3.72 µM | Potency [5] 1.05 µM | Potency [6] 14.8 µM | Potency [7] 0.296 µM

CS(=O)(=O)N(Cc1ccco1)CC(O)Cn1c2ccccc2c2ccccc21 (stereo not drawn)
inactive: max response [1] -10% and -6.7% | max response [2] -8.74% | outcome [2] | max response [11] -4.93% and 3.15% | max response [12] -17.4% and 0.438% | outcome [13] | Potency [3] | Potency [4] | Potency [5] | Potency [6] | Potency [8] | Potency [9] | Potency [10]

C=C1C(=O)OC2C=C(C)CCC=C(C)CCC12 (stereo not drawn)
inactive: max response [1] 0.517% | outcome [2] | max response [11] 2.36% | max response [12] 0.3% | outcome [13] | Potency [3] | Potency [4] | Potency [5] | Potency [7]

CCC(=O)O[C@]1(C(=O)CO)CC[C@H]2[C@@H]3CCC4=CC(=O)CC[C@]4(C)[C@@H]3CC[C@@]21C
inactive: max response [2] -31% | max response [11] 0.702% | outcome [12] | Potency [3] | Potency [4] | Potency [5] | Potency [6] | outcome [14] | Potency [7] | Potency [8]
active: Potency [1] 13.2 µM

O=c1cc(-c2ccccc2)oc2cc(O)cc(O)c12
active: Potency [15] 8.33 µM
inactive: max response [1] -20.5% | Potency [3] | Potency [5] | Potency [6] | Potency [7] | Potency [8]

O=c1c(-c2ccc(O)cc2)coc2cc(O[C@@H]3O[C@H](CO)[C@H](O)[C@H](O)[C@H]3O)ccc12
inactive: max response [1] -13.5% | max response [2] -4.86% | outcome [11] | max response [12] 1.51% | Potency [3] | Potency [4] | Potency [5] | Potency [6] | Potency [7] | Potency [8]

CON=C(C(=O)N[C@@H]1C(=O)N2C(C(=O)OCOC(=O)C(C)(C)C)=C(C=Cc3scnc3C)CS[C@H]12)c1csc(N)n1
inactive: outcome [1] | outcome [2] | max response [11] 0.86% | outcome [12] | outcome [13] | Potency [3] | Potency [4] | Potency [5] | Potency [6] | outcome [14] | Potency [7]

COc1cc(O)c2c(c1)C(=O)c1cc(C)cc(O)c1C2=O
inactive: outcome [1] | max response [2] -5.67% | max response [11] -1.03% | outcome [12] | Potency [3] | Potency [4] | Potency [5] | Potency [6] | outcome [14] inactive [at 17.4 µM] | Potency [7] | Potency [8]

O=C(O)[C@H]1O[C@H](Oc2cc3oc(-c4ccccc4)cc(=O)c3c(O)c2O)[C@H](O)[C@@H](O)[C@H]1O
inactive: max response [1] -6.52% | max response [2] -7.89% | max response [11] 2.26% | max response [12] -17.6% | Potency [3] | Potency [4] | Potency [5] | Potency [7] | Potency [8]

N#CC1(c2ccc(NC(=O)c3cccnc3NCc3ccncc3)cc2)CCCC1
inactive: max response [1] -26.7% | outcome [2] | max response [11] -11.6% | max response [12] -15.9% | outcome [13] | Potency [3] | Potency [4] | Potency [5] | Potency [6] | Potency [7] | Potency [8]

CC1=C(/C=C/C(C)=C/C=C/C(C)=C/C(=O)Nc2ccc(O)cc2)C(C)(C)CCC1
active: Potency [16] 11.2 µM | Potency [17] 10 µM | Potency [18] 5.36 µM | Potency [1] 16.8 µM | Potency [15] 5.96 µM | Potency [12] 21.1 µM | Potency [5] 26.6 µM | Potency [6] 10.6 µM | Potency [7] 9.44 µM | Potency [8] 23.7 µM | Potency [9] 7.94 µM

CC(C)(C)C(=O)Oc1ccc2c(c1)nc(NC(=O)c1cccc([N+](=O)[O-])c1)n2CCCO
inactive: outcome [1] | max response [2] -9.39% | max response [11] 7.62% | outcome [12] | Potency [3] | Potency [4] | Potency [5] | Potency [6] | outcome [14] | Potency [8]
